VDR inhibitor: blocks the human vitamin D receptor; VDR-SRC2-3 peptide fluorescence polarization, 2 h; AID 504847; P11473; Potency, µM, without a hit: max response, negative = inhibition, most hits filed as inhibitors; 400,000 tested, 0.93% active; note: % is set by controls: 0 for no effect and ±100 for the full control effect
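The screen uses fluorescence polarization to detect compounds that interfere with recruitment of the SRC2-3 coactivator peptide to VDR; plates are read after 2 h at room temperature.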
TDP1 block: inhibitors of human tyrosyl-DNA phosphodiesterase TDP1; Potency, µM (top dose mostly 130 µM), inactives show top-dose activity change, negative = inhibition, usual class: inhibitors; 350,000 tested, 0.28% active; Q9NUW8; recombinant TDP1, AlphaScreen DNA substrate cleavage; note: % is set by controls: 0 for no effect and ±100 for the full control effect; nearly all actives have a fitted effect of over 40% in size
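Here, a 5' biotin and 3' phosphotyrosine-FITC DNA oligonucleotide reports Tdp1 activity: intact substrate bridges AlphaScreen beads, while cleavage leaves a 3' phosphate and drops signal. All incubations at room temperature.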
Pin1 inh: blocks the human prolyl isomerase Pin1. Pin1 FP peptide displacement, HiFluor488, 10 min. AID 504891. 390,000 tested, 0.009% active. Q13526. Potency, µM (titrated, usually from 115 µM), for the others: top-dose activity, negative = inhibition, actives largely listed as inhibitors; active = well fitted inhibition curve with a large enough effect in the polarisation, with a control signal flat, not every such curve was filed as active; inconclusive = small, poorly fitted or top-dose-only effect, or effect the other way, or a change in a side signal; inactive = no such curve, though single readings can be large or run the other way; the % refers to the polarisation; note: % is set by controls: 0 for no effect and ±100 for the full control effect
ASM inhibitor: human S-ASM enzyme inhibition; 340,000 tested, 0.006% active; placental ASM, HMU-PC fluorogenic substrate, 60 min; AID 504937; P17405; Potency, µM (highest dose often 57.5 µM), inactives show at the top dose activity change, negative = inhibition, most hits filed as inhibitors
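Fluorescence read-out (Ex 386 nm, Em 447 nm) after stopping the reaction at pH 10. Enzyme: ASM from human placenta; substrate HMU-PC0, 9 uM final; 60 min, 37 °C. Compound preincubation 10 min, ambient temperature.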
Tb PFK inh-1: blocks T. brucei phosphofructokinase; O15648; T. brucei PFK, ADP-Glo luminescence; Potency, µM (titrated, usually from 57.5 µM), inactives show at the top dose activity, negative = inhibition, actives largely listed as inhibitors; 330,000 tested, 0.17% active; AID 485367;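 note: 0% = uninhibited 1x PFK enzyme wells and -100% = no-enzyme wells; nearly all actives have a fitted effect of over 60% in size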
Target sequence (O15648 whole entry, looked up): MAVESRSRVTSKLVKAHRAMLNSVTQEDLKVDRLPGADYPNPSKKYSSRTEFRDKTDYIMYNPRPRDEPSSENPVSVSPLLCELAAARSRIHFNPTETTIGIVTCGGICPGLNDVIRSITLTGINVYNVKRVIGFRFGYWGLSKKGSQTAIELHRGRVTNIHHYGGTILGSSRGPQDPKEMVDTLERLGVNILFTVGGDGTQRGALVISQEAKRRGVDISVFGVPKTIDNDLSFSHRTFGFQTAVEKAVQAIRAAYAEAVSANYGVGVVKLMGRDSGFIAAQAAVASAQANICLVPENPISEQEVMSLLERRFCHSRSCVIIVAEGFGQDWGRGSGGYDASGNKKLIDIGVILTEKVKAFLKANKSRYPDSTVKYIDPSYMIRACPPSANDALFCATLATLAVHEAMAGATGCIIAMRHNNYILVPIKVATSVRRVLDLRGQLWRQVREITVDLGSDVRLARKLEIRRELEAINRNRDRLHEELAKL
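PFK 1.25 nM, F6P 0.5 mM, ATP 0.1 mM, 0.1 M TEA pH 8.0, 5 mM MgCl2, 0.01% Tween20, 0.1% BSA; 45 min RT. ADP-Glo readout. qHTS titration up to 57 uM; curves fitted, compounds curve-classed.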
PLK1 PBD inh: PLK1 (human) polo-box domain binding inhibition. P53350. Plk1 PBD binding of FITC phosphopeptide, fluorescence polarization. Potency, µM, without a hit: max response, negative = inhibition, most hits filed as inhibitors. 360,000 tested, 2.8% active; note: series mostly up to about 57 µM; % is set by controls: 0 for no effect and ±100 for the full control effect; nearly all actives have a fitted effect of over 65% in size
Tb PFK KinaseGlo: inhibits T. brucei PFK measured by ATP depletion; Potency, µM (doses to about 57.5 µM), inactives show at the highest dose inhibition; shares compounds with Tb PFK inh-1; AID 504636; 1,100 tested, 47% active; Tb PFK enzyme, ATP depletion, Kinase-Glo Plus luminescence; calls by dose curve; note: nearly all actives have a fitted effect of over 60% in size
Tb PFK inh-2: validation of T. brucei phosphofructokinase inhibitors | shares compounds with Tb PFK inh-1 | purified T. brucei PFK, ADP-Glo luminescence, 45 min | Potency, µM (highest dose often 57.5 µM), inactives show at the top dose activity change, negative = inhibition, most hits filed as inhibitors | 1,100 tested, 41% active | AID 504637;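 note: plate controls were full PFK enzyme control for no effect and no enzyme control for full effect; nearly all actives have a fitted effect of over 60% in size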
The depositor's hits bear a star; i = inactive; ? = inconclusive; · = not tested or not shown; [ ] = another dose, or the depositor's remark. Most compounds without a hit are left out; they make up all but 3.1% or so of the library. Unless noted, calls come from the whole dose curve; as a rule, active = well fitted curve in the direction sought with a large enough effect; inconclusive = small, poorly fitted or top-dose-only effect, or another doubt; inactive = no such curve, though single readings can be large; an effect the other way counts as inactive or inconclusive. Potency is the fitted concentration of half-maximal effect.

SMILES | VDR inhibitor | TDP1 block | Pin1 inh | ASM inhibitor | Tb PFK inh-1 | PLK1 PBD inh | Tb PFK KinaseGlo | Tb PFK inh-2
CCCCCCC(=O)O[C@H]1CC[C@H]2[C@@H]3CCC4CC(=O)C=C(C)[C@]4(C)[C@H]3CC[C@]12C (some centres undefined) | -18% | · | · | · | · | · | · | ·
CN1Cc2c(ccc3c2OCO3)C2C(O)Cc3cc4c(cc3C21)OCO4 (centres undefined) | · | 11% | · | · | · | · | · | ·
COc1cc(SSc2cc(OC)cc([N+](=O)[O-])c2N)c(N)c([N+](=O)[O-])c1 | 7.9µM* | · | -13% | -14% | 3.4µM* | 0.67µM* | 2.4µM* | 2.7µM*
O=P(NS(=O)(=O)c1ccccc1)(Oc1ccccc1)Oc1ccccc1 | -3% | -7% | -14% | 5% | 0% | -8% | · | ·
COc1ccc(Cl)cc1C(=O)NNC(=O)COC(=O)CCN=C1NS(=O)(=O)c2ccccc21 | -19% | · | 6% | -1% | ? | -1% | -28% | ?
CC1(C)CC(=O)C(C(C2=C(O)CC(C)(C)CC2=O)c2cccs2)C(=O)C1 (centres undefined) | 50µM* | -7% | 1% | -1% | ? | 4.7µM* | 29% | ?
O=[N+]([O-])c1ccccc1CNc1ccc(F)c(Cl)c1 | -7% | 7% | 0% | -8% | ? | -10% | 21µM* | ?
C[C@]12CCC3C(CCC4=C(Cl)C(=O)CC[C@@]43C)C1CCC2O (some centres undefined) | ? | 5% | · | · | · | · | · | ·
O=C(Cl)c1ccccc1F | · | -6% | · | · | · | · | · | ·
CN1CCN(c2ccc([N+](=O)[O-])cc2Cl)CC1 | -28% | -7% | -4% | -2% | -3% | -19% | · | ·
COc1ccccc1[N+](=O)[O-] | -10% | 0% | 5% | -7% | 0% | -4% | · | ·
CC/C=C\C/C=C\C/C=C\C/C=C\C/C=C\CCCC(=O)NCCO | -5% | 6% | · | · | · | · | · | ·
Clc1ccc2scc(CN3CCCCC3)c2c1 | -14% | -3% | 0% | 6% | ? | -18% | ? | ?
CCc1cc(CNC(=O)c2ccc(OC3CCN(CCc4ccccc4)CC3)cc2)on1 | -9% | 14µM* | -3% | 2% | 15µM* | -1% | 17µM* | 21µM*
O=C(C[n+]1ccn(CCCNP2(=O)C=C(c3ccccc3)OC(c3ccccc3)=C2)c1)c1ccccc1 | -6% | 2% | 0% | 0% | 12% | -5% | · | ·
CC/C(=N/Nc1cccc(Cl)c1)c1cnnc(SC)n1 | -9% | 0% | 9% | -7% | ? | -12% | ? | ?
O=C(c1ccccc1F)c1cn(Cc2ccccc2)c2ccccc12 | 6% | -6% | -4% | -8% | -11% | -1% | · | ·
CN(C)C1(CNC(=O)c2ccc(NS(=O)(=O)c3ccc(Cl)c(Cl)c3)cc2)CCCCC1 | -3% | 4% | ? | -1% | -1% | -4% | · | ·
COc1ccc(C(=O)C2(C)N(O)C(C)C(c3cccs3)=[N+]2[O-])cc1 (centres undefined) | 11% | 3% | -4% | 0% | -6% | -2% | · | ·
Clc1ccc(Cn2ncc3c(N4CCCC4)ncnc32)cc1 | 10% | 10% | -5% | -3% | ? | -6% | ? | ?
CC1=C(C(=O)Nc2ccccc2)C(c2ccc[nH]2)n2ncnc2N1 (centres undefined) | 4% | · | ? | · | ? | · | ? | -13%
CCCOC(=O)c1c(N)n(Cc2cccs2)c2nc3ccccc3nc12 | -25% | · | -4% | i | 3% | 1% | · | ·
CC(=O)c1ccc(S(=O)(=O)N2CCN(CC(=O)Nc3ccc(Cl)c([N+](=O)[O-])c3)CC2)cc1 | -1% | 2% | 0% | -13% | 13µM* | 0% | ? | ?

Screening results (PubChem)
